Structures can show the parent of a compound that is named as a salt.

The first assay relates to Saccharomyces cerevisiae. Kind of assay: fraction of cells in G1 phase (DNA content, flow cytometry); higher = more cells with unreplicated DNA (G1 delay). Particulars: temperature: 30 C; YPD; BY4741 PDR5+ SNQ2+; drug added to: actively dividing cells; 4.33 h. As for the experimental part:
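S. cerevisiae cultures in YPD at 30°C were treated with each drug of the Enzo FDA-approved library at 20 µg/ml (final µM given per drug). Cells were fixed after 6–7 h (S1) or 6 h (S2), or after 4.33 h for BY4741 (S3), then stained with SYTOX Green. %G1 is the Dean-Jett-Fox G1 peak area divided by the G1+G2/M peak areas, written as a fraction and averaged over at least two independent experiments. DMSO reference: mean ~0.49; >0.60 is called High G1 and <0.3876 Low G1. Scale: lower means mitotic delay.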
Take `CC1CCc2c(N3CCC(O)CC3)c(F)cc3c(=O)c(C(=O)O)cn1c23` (stereo not given) [Nadifloxacin] (55.4956 µM): the “fraction of cells in G1 phase” value was 0.43.
In the case of `CC1=C(/C=C/C(C)=C/C=C/C(C)=C/C(=O)Nc2ccc(O)cc2)C(C)(C)CCC1` [Fenretinide] (51.0779 µM), the “fraction of cells in G1 phase” value was 0.462.
For `CCOC(=O)C1=C(COCCN)NC(C)=C(C(=O)OC)C1c1ccccc1Cl` (stereo not given) [Amlodipine] (48.9134 µM), the “fraction of cells in G1 phase” value came out at 0.481.

Still in this assay, the particulars now being: temperature: 30 C; YPD; JTY2953 pdr5 snq2 (sensitized); drug added to: actively dividing cells; 6 h.
On to `Cc1ccc(-c2cc(C(F)(F)F)nn2-c2ccc(S(N)(=O)=O)cc2)cc1` [Celecoxib] (52.4412 µM), for which the “fraction of cells in G1 phase” value was found to be 0.299.
Turning to `CSc1ccc2c(c1)N(CCC1CCCCN1C)c1ccccc1S2` (stereo not given) [Thioridazine HCl] (53.969 µM), the “fraction of cells in G1 phase” value turned out to be 0.469.
For the compound `CCOC(=O)C1=C(C)NC(C)=C(C(=O)OC)C1c1cccc(Cl)c1Cl` (stereo not given) [Felodipine] (52.0478 µM), the “fraction of cells in G1 phase” value is 0.609.
On to `CC1=C(/C=C/C(C)=C/C=C/C(C)=C/C(=O)Nc2ccc(O)cc2)C(C)(C)CCC1` [Fenretinide] (51.0779 µM), for which the “fraction of cells in G1 phase” value was determined as 0.681.
`CCOC(=O)C1=C(COCCN)NC(C)=C(C(=O)OC)C1c1ccccc1Cl` (stereo not given) [Amlodipine] (48.9134 µM): the “fraction of cells in G1 phase” value amounted to 0.673.
For `CCC(C)(C)c1ccc(CC(C)CN2C[C@@H](C)O[C@@H](C)C2)cc1` (stereo not given in full) [Amorolfine] (62.9883 µM), the “fraction of cells in G1 phase” value turned out to be 0.367.

The same assay, now with this note: temperature: 30 C; YPD; JTY2953 pdr5 snq2 (sensitized); drug added to: cultures diluted from stationary phase; 6-7 h.
`CO[C@H](C(=O)[C@@H](O)[C@@H](C)O)[C@@H]1Cc2cc3cc(O[C@H]4C[C@@H](O[C@H]5C[C@@H](O)[C@H](O)[C@@H](C)O5)[C@H](O)[C@@H](C)O4)c(C)c(O)c3c(O)c2C(=O)[C@H]1O[C@H]1C[C@@H](O[C@H]2C[C@@H](O[C@H]3C[C@](C)(O)[C@H](O)[C@@H](C)O3)[C@@H](O)[C@@H](C)O2)[C@H](O)[C@@H](C)O1` [Plicamycin] (18.4303 µM): the “fraction of cells in G1 phase” value is 0.513.
As for `CNCCC(Oc1ccccc1OC)c1ccccc1` (stereo not given) [Nisoxetine HCl] (73.7022 µM), the “fraction of cells in G1 phase” value was 0.511.
Same read-out and setting: to `Cc1ccc(-c2cc(C(F)(F)F)nn2-c2ccc(S(N)(=O)=O)cc2)cc1` [Celecoxib] (52.4412 µM) belongs 0.863; to `CSc1ccc2c(c1)N(CCC1CCCCN1C)c1ccccc1S2` (stereo not given) [Thioridazine HCl] (53.969 µM), 0.729.
Regarding `CC1CNc2c(cccc2S(=O)(=O)N[C@@H](CCCNC(=N)N)C(=O)N2CC[C@@H](C)C[C@@H]2C(=O)O)C1` (stereo not given in full) [Argatroban] (39.3202 µM), the “fraction of cells in G1 phase” value stood at 0.487.
Turning to `O=P(O)(O)C(O)(Cc1cccnc1)P(=O)(O)O` [Risedronic acid] (70.6425 µM), the “fraction of cells in G1 phase” value stood at 0.463.
For `CC1CCc2c(N3CCC(O)CC3)c(F)cc3c(=O)c(C(=O)O)cn1c23` (stereo not given) [Nadifloxacin] (55.4956 µM), the “fraction of cells in G1 phase” value was 0.281.
Take `CO[C@H]1/C=C/O[C@@]2(C)Oc3c(C)c(O)c4c(O)c(c(/C=N/N5CCN(C)CC5)c(O)c4c3C2=O)NC(=O)/C(C)=C\C=C\[C@H](C)[C@H](O)[C@@H](C)[C@@H](O)[C@@H](C)[C@H](OC(C)=O)[C@@H]1C` [Rifampicin] (24.3025 µM): the “fraction of cells in G1 phase” value turned out to be 0.502.
Still for that read-out and setting: under `CCCc1nn(C)c2c(=O)[nH]c(-c3cc(S(=O)(=O)N4CCN(C)CC4)ccc3OCC)nc12` [Sildenafil] (42.142 µM) stands 0.503.
In the case of `CN1CCC(=C2c3ccccc3C=Cc3ccccc32)CC1` [Cyproheptadine] (69.5874 µM), the “fraction of cells in G1 phase” value amounted to 0.426.
Still for that read-out and setting: to `CCOC(=O)C1=C(C)NC(C)=C(C(=O)OC)C1c1cccc(Cl)c1Cl` (stereo not given) [Felodipine] (52.0478 µM) belongs 0.683; to `NC[C@@H]1O[C@H](O[C@H]2[C@@H](O)[C@H](O[C@@H]3[C@@H](O)[C@H](N)C[C@H](N)[C@H]3O[C@H]3O[C@H](CN)[C@@H](O)[C@H](O)[C@H]3N)O[C@@H]2CO)[C@H](N)[C@@H](O)[C@@H]1O` [Neomycin sulfate] (32.5386 µM), 0.495; to `COc1ccc(CC2c3cc(OC)c(OC)cc3CC[N+]2(C)CCC(=O)OCCCCCOC(=O)CC[N+]2(C)CCc3cc(OC)c(OC)cc3C2Cc2ccc(OC)c(OC)c2)cc1OC` (stereo not given) [Atracurium besylate] (21.5246 µM), 0.474.
With `O=C(O)c1cc(=O)c2c(OCC(O)COc3cccc4oc(C(=O)O)cc(=O)c34)cccc2o1` [Disodium cromoglycate] (39.0365 µM), the “fraction of cells in G1 phase” value worked out at 0.529.
In the case of `CC(C(=O)O)c1ccc2c(c1)Cc1cccnc1O2` (stereo not given) [Pranoprofen] (78.3466 µM), the “fraction of cells in G1 phase” value worked out at 0.479.
On to `CO/N=C(\C(=O)N[C@@H]1C(=O)N2C(C(=O)[O-])=C(C[N+]3(C)CCCC3)CS[C@H]12)c1csc(N)n1` [Cefepime] (41.6174 µM), for which the “fraction of cells in G1 phase” value was 0.504.
On the same count and under the same terms, under `CC(N/C(=N\C#N)Nc1ccncc1)C(C)(C)C` (stereo not given) [Pinacidil] (81.5229 µM) stands 0.51.
On the same count and under the same terms, under `COc1ccccc1OCC(O)CO` (stereo not given) [Guaifenesin] (100.898 µM) stands 0.463.
`CC[C@H]1OC(=O)[C@H](C)[C@@H](O[C@H]2C[C@@](C)(OC)[C@@H](O)[C@H](C)O2)[C@H](C)[C@@H](O[C@@H]2O[C@H](C)C[C@H](N(C)C)[C@H]2O)[C@](C)(O)C[C@@H](C)/C(=N\OCOCCOC)[C@H](C)[C@@H](O)[C@]1(C)O` [Roxithromycin] (23.8929 µM): the “fraction of cells in G1 phase” value is 0.472.
As for `CC(=O)O[C@H]1C[C@@H]2CC[C@@H]3[C@H](CC[C@@]4(C)[C@H]3C[C@H]([N+]3(C)CCCCC3)[C@@H]4OC(C)=O)[C@@]2(C)C[C@@H]1N1CCCCC1` [Vecuronium Br] (35.8523 µM), the “fraction of cells in G1 phase” value worked out at 0.478.
Turning to `CC1=C(/C=C/C(C)=C/C=C/C(C)=C/C(=O)Nc2ccc(O)cc2)C(C)(C)CCC1` [Fenretinide] (51.0779 µM), the “fraction of cells in G1 phase” value is 0.604.
With `CCCCCN(C)CCC(O)(P(=O)(O)O)P(=O)(O)O` [Ibandronate] (62.65 µM), the “fraction of cells in G1 phase” value turned out to be 0.474.
As to `CCOC(=O)C1=C(COCCN)NC(C)=C(C(=O)OC)C1c1ccccc1Cl` (stereo not given) [Amlodipine] (48.9134 µM), the “fraction of cells in G1 phase” value turned out to be 0.768.
`COc1ccc(CCN(C)CCCC(C#N)(c2ccc(OC)c(OC)c2)C(C)C)cc1OC` (stereo not given) [Verapamil] (40.7249 µM): the “fraction of cells in G1 phase” value worked out at 0.507.
As for `CC(C)n1c(/C=C/[C@@H](O)C[C@@H](O)CC(=O)O)c(-c2ccc(F)cc2)c2ccccc21` [Fluvastatin Na] (48.6053 µM), the “fraction of cells in G1 phase” value amounted to 0.464.
In the case of `CCC(C)(C)c1ccc(CC(C)CN2C[C@@H](C)O[C@@H](C)C2)cc1` (stereo not given in full) [Amorolfine] (62.9883 µM), the “fraction of cells in G1 phase” value worked out at 0.841.
On the same count and under the same terms, under `O=C(Nc1cccc2c(=O)cc(-c3nnn[nH]3)oc12)c1ccc(OCCCCc2ccccc2)cc1` [Pranlukast] (41.5355 µM) stands 0.561; under `Cc1nccn1CC1CCc2c(c3ccccc3n2C)C1=O` (stereo not given) [Ondansetron] (68.1729 µM), 0.463.
`C[C@H]1C[C@@H]2[C@H]([C@@H](O)C[C@@]3(C)[C@H]2CC[C@]3(O)C(=O)CO)[C@@]2(C)C=CC(=O)C=C12` [Methylprednisolone] (53.4072 µM): the “fraction of cells in G1 phase” value is 0.481.
Turning to `CCCCn1c(=O)c2c(ncn2CC(C)=O)n(CCCC)c1=O` [Denbufylline] (62.423 µM), the “fraction of cells in G1 phase” value is 0.517.
Same read-out and setting: under `COc1cc(NC(C)CCCN)c2ncccc2c1` (stereo not given) [Primaquine phosphate] (77.1146 µM) stands 0.461.
